Data on 57 molecules can be found in paper PMC4336329 (PLoS ONE, 2015).

Out of some 310,000 compounds screened, about 2,200 (0.71%) showed an effect of 50% or more. The effect is printed as a negative number. For the sample, strong results were picked, then their nearest neighbours and some compounds at random.

human ether-à-go-go-related gene (hERG) potassium channel, sequence (Q12809 whole entry, looked up): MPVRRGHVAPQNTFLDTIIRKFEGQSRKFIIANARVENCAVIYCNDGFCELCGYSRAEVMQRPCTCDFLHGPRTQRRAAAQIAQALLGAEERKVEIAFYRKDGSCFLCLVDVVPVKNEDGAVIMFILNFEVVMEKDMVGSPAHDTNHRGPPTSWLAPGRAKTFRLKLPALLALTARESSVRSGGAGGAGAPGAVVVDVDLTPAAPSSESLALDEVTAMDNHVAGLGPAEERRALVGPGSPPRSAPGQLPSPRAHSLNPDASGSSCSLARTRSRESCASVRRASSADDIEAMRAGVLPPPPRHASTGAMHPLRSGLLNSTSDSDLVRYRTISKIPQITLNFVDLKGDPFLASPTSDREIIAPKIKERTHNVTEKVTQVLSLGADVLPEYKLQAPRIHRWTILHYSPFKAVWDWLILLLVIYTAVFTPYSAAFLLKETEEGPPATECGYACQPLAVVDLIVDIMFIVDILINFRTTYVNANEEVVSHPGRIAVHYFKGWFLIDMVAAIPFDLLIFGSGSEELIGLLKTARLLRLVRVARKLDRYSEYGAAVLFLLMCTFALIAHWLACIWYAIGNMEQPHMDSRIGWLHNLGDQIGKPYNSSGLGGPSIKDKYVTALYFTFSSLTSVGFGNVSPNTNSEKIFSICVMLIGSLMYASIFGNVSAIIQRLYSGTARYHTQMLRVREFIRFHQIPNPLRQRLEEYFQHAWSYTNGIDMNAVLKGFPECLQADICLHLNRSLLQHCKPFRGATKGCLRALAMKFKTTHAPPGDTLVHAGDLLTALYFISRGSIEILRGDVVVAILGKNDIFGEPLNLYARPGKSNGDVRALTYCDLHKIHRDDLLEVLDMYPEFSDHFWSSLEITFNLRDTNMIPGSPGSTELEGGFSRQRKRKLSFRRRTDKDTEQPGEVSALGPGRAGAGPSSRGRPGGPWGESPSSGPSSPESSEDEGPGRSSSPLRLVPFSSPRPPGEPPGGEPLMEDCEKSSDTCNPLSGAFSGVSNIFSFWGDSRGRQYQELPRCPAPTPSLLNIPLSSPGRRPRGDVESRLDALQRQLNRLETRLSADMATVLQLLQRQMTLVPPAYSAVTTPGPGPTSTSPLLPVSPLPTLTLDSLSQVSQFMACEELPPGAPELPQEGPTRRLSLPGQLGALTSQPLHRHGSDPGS

This test concerns the target human ether-à-go-go-related gene (hERG) potassium channel (human, UniProt Q12809). The experiment in a line: primary screen, population patch clamp on CHO cells stably expressing hERG; higher = less effect of the substance.
With `CC(OC(=O)CCC1CCCCC1)C(=O)Nc1ccc(S(N)(=O)=O)cc1` (stereo not drawn), the “hERG current change (%, negative = inhibition) at 1uM” value is recorded as 9.83%. Regarding `Cc1ccc2c(c1)NC(=O)C(CC(=O)NCCCN1CCc3ccccc3C1)O2` (stereo not drawn), the “hERG current change (%, negative = inhibition) at 1uM” value is recorded as -58.5%.

Turning to `Fc1ccc(N/N=C/c2ccc(N3CCOCC3)cc2)c(F)c1`, the “hERG current change (%, negative = inhibition) at 1uM” value is 9.29%. With `CCCCCCCCCCOC(=O)Cn1c(COc2ccc(OC)cc2)[n+](C)c2ccccc21.[Cl-]`, the “hERG current change (%, negative = inhibition) at 1uM” value is -70.9%. To `CCOc1ccc(N2CC(C(=O)N3CCc4ccccc43)CC2=O)cc1` (stereo not drawn) belongs -8.82%; to `CC[n+]1c(/C=C/c2ccc(N(C)C)cc2)ccc2ccccc21.[I-]`, -27%; to `O=C(OCCN(CCOC(=O)c1ccncc1)S(=O)(=O)c1cccs1)c1ccncc1`, -51.5%. The figure for `O=C(CNC(=S)N(CCCN1CCOCC1)Cc1cccs1)NCCCN1CCOCC1` is 16.3%. Turning to `COc1ccccc1N1CCN(CCN(C(=O)C2CCCCC2)c2ccccn2)CC1.O=C(O)/C=C\C(=O)O`, the “hERG current change (%, negative = inhibition) at 1uM” value is 4.2%. As for `O=C(COc1ccccc1)N1CCN(C2CCCC2)CC1.O=C(O)C(=O)O`, the “hERG current change (%, negative = inhibition) at 1uM” value is recorded as 8.65%. For `NS(=O)(=O)c1ccc(O)c(N2C(=O)c3cccc4c(C(=O)O)ccc(c34)C2=O)c1`, the “hERG current change (%, negative = inhibition) at 1uM” value is reported as 10.3%. With `COCCn1c(SCCN2CCCCC2)nc2ccccc2c1=O`, the “hERG current change (%, negative = inhibition) at 1uM” value is reported as -53.3%. Consider `COc1ccc(CN2CCN(CCCc3ccccc3)C(CCO)C2)c(O)c1` (stereo not drawn), for which the “hERG current change (%, negative = inhibition) at 1uM” value is -71.2%. Take `CCOC(=O)C1(CCc2ccccc2)CCN(Cc2ccn[nH]2)CC1`: the “hERG current change (%, negative = inhibition) at 1uM” value is given as -43.8%. Turning to `CCOC(=O)C1CCN(C(=O)c2cc3c(C)cc(C)cc3[nH]2)CC1`, the “hERG current change (%, negative = inhibition) at 1uM” value was found to be 12%. Regarding `Cc1cc[n+](CC(=O)Nc2cc(C(F)(F)F)ccc2Cl)cc1.[Cl-]`, the “hERG current change (%, negative = inhibition) at 1uM” value is listed as 5.29%. In the case of `CCc1ccc(NC(=O)c2nc(S(=O)(=O)Cc3ccccc3)ncc2Cl)cc1`, the “hERG current change (%, negative = inhibition) at 1uM” value turned out to be 20.7%. Take `O=C(NCCc1ccccc1)c1ccc2nccnc2c1`: the “hERG current change (%, negative = inhibition) at 1uM” value is on record as 20.4%.

Turning to `Cc1cc(C)c(S(=O)(=O)Cc2ccc(Cl)cc2)c(=O)[nH]1`, the “hERG current change (%, negative = inhibition) at 1uM” value is recorded as 9.42%.

As to `CC(C)C(=O)C1=Cc2cc([N+](=O)[O-])ccc2OC1N1CCOCC1` (stereo not drawn), the “hERG current change (%, negative = inhibition) at 1uM” value came out at 9.39%.

Take `CCCCCCCCCCOC(=O)Cn1c(COc2ccccc2OC)[n+](C)c2ccccc21.[Cl-]`: the “hERG current change (%, negative = inhibition) at 1uM” value is listed as -33.2%. In the case of `OCC1(Cc2ccc(Cl)cc2)CCN(Cc2ccc(F)c(F)c2)CC1`, the “hERG current change (%, negative = inhibition) at 1uM” value was -4.29%. The figure for `CC1C(=O)CC(c2ccccc2)NC1c1ccccc1` (stereo not drawn) is 3.38%; for `CC(C)OC(=O)CC(=O)CSc1nc2c(cc1C#N)CCC2` it is 16.3%. To `Fc1cccc(NC(=S)NNc2ccccc2)c1` belongs 10.7%; to `N=c1c2c(-c3ccccc3)c(-c3ccccc3)oc2ncn1Cc1ccco1`, 9.94%; to `Cl.O=C(Nc1ccc(Br)cn1)c1ccc(Br)s1`, 13.3%.

`CN1CCC(=O)N([C@H](CSc2ccccc2)c2ccccc2)CC1`: the “hERG current change (%, negative = inhibition) at 1uM” value came out at -46.4%. For `CCOC(=O)c1ccc(NC(=O)[C@@H](NC(N)=O)C(C)C)cc1`, the “hERG current change (%, negative = inhibition) at 1uM” value was -0.13%. The figure for `OCCC1CN(Cc2nc(-c3ccccc3)cs2)CCN1Cc1ccc(F)cc1` (stereo not drawn) is -47.1%. For `CSc1ccc(/C=C2\CCn3c2nc2cc(C(=O)O)ccc2c3=O)cc1`, the “hERG current change (%, negative = inhibition) at 1uM” value worked out at 15.6%. Take `O=C(CCc1nc2cccnc2n1Cc1ccccc1)NCCc1ccc(Cl)cc1`: the “hERG current change (%, negative = inhibition) at 1uM” value is listed as -65.2%.

On to `CCCSc1nnc2n(N)c(=O)c3ccccc3n12`, for which the “hERG current change (%, negative = inhibition) at 1uM” value is on record as 11.3%. The figure for `CCOC(=O)c1cnc(N2CCN(C(=O)OCC)CC2)[nH]c1=O` is 13.9%.

As for `CCCCn1c(SCC(=O)Nc2cccc(C)n2)nnc1-c1ccco1`, the “hERG current change (%, negative = inhibition) at 1uM” value is on record as -78%.

With `COc1ccc(C(=O)NCCc2ccc(C)cc2)cc1OC1CCN(C(C)=O)CC1`, the “hERG current change (%, negative = inhibition) at 1uM” value is 9.4%. To `COc1cccc(-c2cc(CC3(O)CCN(CCCc4ccccc4)CC3)on2)c1` belongs -39.3%; to `COc1ccc(CC2(CO)CCN(Cc3cccc4nccnc34)CC2)cc1`, -53%. Take `Cc1onc(-c2c(Cl)cccc2Cl)c1C(=O)Nc1ccc(Cl)cn1`: the “hERG current change (%, negative = inhibition) at 1uM” value worked out at 11.3%. Turning to `OCCC1CN(Cc2ccc(F)cc2)CCN1CCc1ccccc1` (stereo not drawn), the “hERG current change (%, negative = inhibition) at 1uM” value came to -48%.

Consider `N=c1c(C(=O)NCC2CCCO2)cc2c(=O)n3ccccc3nc2n1Cc1cccnc1` (stereo not drawn), for which the “hERG current change (%, negative = inhibition) at 1uM” value is given as -34.7%. Consider `CCN1CCN(c2nn3c(=O)c4ccccc4nc3c3ccccc23)CC1`, for which the “hERG current change (%, negative = inhibition) at 1uM” value was -71.5%. To `O=C(c1cncc(Br)c1)N1CCN(c2ccc(N3CCOCC3)nn2)CC1` belongs 9.87%. The figure for `CN1CCC(=NNC(=O)c2ccc(N(Cc3ccccc3Cl)S(C)(=O)=O)cc2)CC1` is 6.54%. Turning to `O=S(=O)(c1ccccc1)c1nc(-c2ccco2)oc1N1CCCCCC1`, the “hERG current change (%, negative = inhibition) at 1uM” value came to 11.4%.

With `N=c1c2c(-c3ccccc3)c(-c3ccccc3)oc2ncn1CCN1CCOCC1`, the “hERG current change (%, negative = inhibition) at 1uM” value was -63.5%. On to `O=C(COc1ccccc1)NC1CCN(Cc2ccccc2)CC1`, for which the “hERG current change (%, negative = inhibition) at 1uM” value is reported as -8.39%. For the molecule `O=C(NCC1(O)CCCCC1)C1CCC(=O)N(Cc2ccccc2F)C1` (stereo not drawn), the “hERG current change (%, negative = inhibition) at 1uM” value stood at 15.8%. As for `O=C(CSc1nnc(-c2cccnc2)n1CCN1CCCCC1)Nc1cccc(Cl)c1`, the “hERG current change (%, negative = inhibition) at 1uM” value was -80.3%. Regarding `CCN(CC)CCCN(C(=O)c1ccco1)c1nc(-c2ccc(Cl)cc2)cs1.Cl`, the “hERG current change (%, negative = inhibition) at 1uM” value came to -25.5%. `Cc1ccc(-c2nc(Nc3cccc(C)c3)sc2CC(=O)O)cc1`: the “hERG current change (%, negative = inhibition) at 1uM” value is 9.35%. Regarding `COc1ccc(S(=O)(=O)Nc2ccc(-c3ccc(N4CCCC4)nn3)cc2)cc1C`, the “hERG current change (%, negative = inhibition) at 1uM” value amounted to 11.6%. `CCN1CCN(c2nc(Nc3cccc(OC)c3)nc(N)c2[N+](=O)[O-])CC1`: the “hERG current change (%, negative = inhibition) at 1uM” value is -60.6%. The figure for `CC(C)CCCN1C(Nc2ccccc2)=NC[C@@H]1C` is -0.21%; for `CCC(c1nnnn1C1CCCCC1)N1CCN(C2CCCC2)CC1.Cl` (stereo not drawn) it is 11.6%; for `Cn1c(=O)c2c(nc(NC3CCCCC3)n2CC(=O)C23CC4CC(CC(C4)C2)C3)n(C)c1=O` it is 15.4%. On to `O=C(O)Cn1nc2c3c(cccc3c1=O)-c1ccccc1-2`, for which the “hERG current change (%, negative = inhibition) at 1uM” value is 8.49%.
